The text below walks through data of PubChem BioAssay AID624094 (National Center for Advancing Translational Sciences (NCATS), 2012).

Results filed as inconclusive are left out. Values without a mark were called inactive. Calls of active or inactive are those of the source. The call rests on the fitted dose curve; in most records, active means well fitted inhibition curve with a large enough effect; inconclusive means small, poorly fitted or top-dose-only effect; inactive means flat fitted curve, though single readings scatter.

Chain of Dual specificity protein kinase CLK4 (Homo sapiens) (Q9HAZ1 whole entry, looked up): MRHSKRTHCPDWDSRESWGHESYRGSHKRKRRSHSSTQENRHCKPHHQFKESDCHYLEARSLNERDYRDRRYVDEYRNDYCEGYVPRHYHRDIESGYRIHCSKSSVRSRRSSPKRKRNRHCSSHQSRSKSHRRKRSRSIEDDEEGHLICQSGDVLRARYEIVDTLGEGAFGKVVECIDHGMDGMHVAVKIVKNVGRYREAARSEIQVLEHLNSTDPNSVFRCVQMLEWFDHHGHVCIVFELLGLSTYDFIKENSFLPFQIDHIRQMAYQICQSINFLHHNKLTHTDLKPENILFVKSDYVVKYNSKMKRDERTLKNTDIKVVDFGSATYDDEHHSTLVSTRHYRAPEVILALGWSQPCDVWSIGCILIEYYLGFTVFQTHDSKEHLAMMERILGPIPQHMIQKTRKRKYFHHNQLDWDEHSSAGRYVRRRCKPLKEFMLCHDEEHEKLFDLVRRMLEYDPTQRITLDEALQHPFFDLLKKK

In this assay the target is Dual specificity protein kinase CLK4 (Homo sapiens) (UniProt Q9HAZ1). The assay can be described thus: Confirmation Assay for Inhibitors of Clk4 (Kinase-Glo Assay): KU probe. The following applies: recombinant Clk4, Kinase-Glo ATP luminescence; series mostly up to 76.9 µM; activity, negative = inhibition: at the top concentration. Here is the method:
NIH Molecular Libraries Probe Production Centers Network [MLPCN] NIH Chemical Genomics Center [NCGC] MLPCN Grant: 1R03MH084827-01 Assay Submitter (PI): Tom Misteli NCGC Assay Overview: Clk4 (Invitrogen, cat# PV3839) was assayed using ATP and the RS repeat peptide (AnaSpec cat # 61722) as substrates. Following the Clk4 reaction, the remaining ATP levels were detected using Promega Kinase-Glo technology wherein the remaining ATP from the kinase reaction is detected using Ultra-Glo luciferase and D-luciferin which generates a bioluminescence signal from the ATP.
NCGC Assay Protocol Summary: Two uL/well of substrate-buffer solution (100 uM RS peptide, 1 uM ATP, 25 mM Tris pH7.5, 10 mM MgCl2, 0.5 mM EGTA, 2.5 mM DTT, 0.01% Triton X-100 final concentration) was dispensed into 1536-well, assay plates (Greiner, solid white medium-binding plates) with Aurora Discovery BioRAPTR Flying Reagent Dispenser (FRD; Beckton-Dickenson). Using a Kalypsys pin tool equipped with a 1536-pin tool, 23 nL of compound solution was transferred to the assay plate. One uL/ well Clk4-buffer solution (25 nM Clk4, 25 mM Tris pH 7.5, 10 mM MgCl2, 0.5 mM EGTA, 2.5 mM DTT, 0.01% Triton X-100, final concentrations) was then added using the FRD yielding a total kinase reaction volume of 3 uL/ well. After 4.5 hours of room temperature incubation, 3 uL Kinase-Glo reagent was added for a final assay volume of 6 uL/ well. Luminescence was detected with the ViewLux plate reader (Perkin Elmer, Waltham, MA) after 5 min incubation using a 5 second exposure time and 2x binning.
On the technique in general: In Kinase-Glo more light means more ATP remaining.
Consider `CN(C)c1ccc(-c2nccc(NCc3ccccc3)n2)cc1`, for which the “activity, negative = inhibition” value was -7.91%.
As for `Clc1cc(Cl)cc(CNc2cc(-c3ccc4c(c3)OCO4)ncn2)c1`, the Potency was 1640 nM (active).
Still for that read-out and setting: next, `Fc1cc(CNc2ccnc(-c3ccc4c(c3)OCO4)n2)cc(F)c1F`: 23200 nM (active); `c1cncc(CNc2nccc(-c3ccc4[nH]ncc4c3)n2)c1`: 26 nM (active).
The same measure, in the same setting: next, `CCCN(C)c1ncnc2ccc(-c3ccc4c(c3)OCO4)cc12`: 58.2 nM (active).
Same read-out and setting: the result for `Clc1cncc(CNc2ccnc(-c3ccc4c(c3)OCO4)n2)c1` reads 16400 nM (active).
For the molecule `CN(C)c1ccc(-c2nccc(NCc3ccc(Cl)cc3)n2)cc1`, the “activity, negative = inhibition” value was -6.08%.
As for `Clc1ccc(CNc2nccc(-c3ccc4c(c3)OCO4)n2)cc1`, the Potency was 51.9 nM (active).
Same read-out and setting: next, `c1ccc2ncc(CNc3ccnc(-c4ccc5c(c4)OCO5)n3)cc2c1`: 29200 nM (active).
Still for that read-out and setting: the result for `c1nc(NCC2CC2)c2cc(-c3ccc4c(c3)OCO4)ccc2n1` reads 32.8 nM (active).
As for `COc1cccc(-c2nccc(NCc3ccc(Cl)c(Cl)c3)n2)c1`, the Potency is 14600 nM (active).
The same measure, in the same setting: the result for `CN(C)c1ccc(-c2nccc(NCc3cccs3)n2)cc1` reads 9230 nM (active); that for `Fc1ccc(CNc2ccnc(-c3ccc4c(c3)OCO4)n2)cc1Br`, 13000 nM (active); that for `Brc1cc(Br)cc(CNc2ccnc(-c3ccc4c(c3)OCO4)n2)c1`, 5820 nM (active).
Regarding `Clc1ccc(CNc2ccnc(-c3cccnc3)n2)cc1`, the Potency is 16400 nM (active).
Same read-out and setting: next, `FC(F)(F)c1cccc(Nc2nccc(-c3ccc4c(c3)OCO4)n2)c1`: 65.4 nM (active); `Clc1ccc(CNc2ncncc2-c2ccc3c(c2)OCO3)cc1Cl`: 582 nM (active); `COc1cccc(-c2ccnc(NCc3ccc(Cl)c(Cl)c3)n2)c1`: 3680 nM (active).
On to `Cc1noc(C)c1-c1nccc(NCc2ccc(Cl)c(Cl)c2)n1`, for which the “activity, negative = inhibition” value was -4.48%.
`CC(C)(C)CNc1ncnc2ccc(-c3ccc(C(=O)O)o3)cc12`: the Potency is 463 nM (active).
On the same count and under the same terms, next, `FC(F)(F)c1cc(Br)cc(Nc2nccc(-c3ccc4c(c3)OCO4)n2)c1`: 130 nM (active).
Same read-out and setting: the result for `Fc1ccc(CNc2ccnc(-c3ccc4c(c3)OCO4)n2)cc1F` reads 18400 nM (active); that for `Cc1csc(CNc2ncnc3ccc(-c4ccc(CO)o4)cc23)n1`, 923 nM (active).
Same read-out and setting: the result for `COc1ccc(-c2ccnc(NCc3ccc(Cl)cc3)n2)cc1` reads 184 nM (active).
In the case of `c1cncc(CNc2ccnc(-c3ccc4[nH]ncc4c3)n2)c1`, the Potency is 146 nM (active).
As to `COc1ccc(-c2ccnc(NCc3ccc(Cl)c(Cl)c3)n2)cc1`, the Potency was 184 nM (active).
The same measure, in the same setting: next, `COc1cccc(-c2ncccn2)c1`: 14600 nM (active); `Clc1ccc(CNc2nccc(-c3ccc4cn[nH]c4c3)n2)cc1Cl`: 5820 nM (active).
Same read-out and setting: the result for `c1nc(NC[C@@H]2CCCO2)c2cc(-c3ccc4c(c3)OCO4)ccc2n1` reads 29.2 nM (active).
On to `COc1ccc(CNc2ccnc(-c3ccc(N(C)C)cc3)n2)cc1`, for which the “activity, negative = inhibition” value is -2.14%.
As to `Clc1ccc(CNc2ccnc(-c3cccnc3)n2)cc1Cl`, the Potency is 13000 nM (active).
Still for that read-out and setting: next, `c1nc(NCC2CCOC2)c2cc(-c3ccc4c(c3)OCO4)ccc2n1` (stereo not given): 58.2 nM (active).
Still for that read-out and setting: next, `Cc1c(-c2ccnc(NCc3ccc(Cl)cc3)n2)sc(=O)n1C`: 58.2 nM (active); `c1nc(NCC2CCCCC2)c2cc(-c3ccc4c(c3)OCO4)ccc2n1`: 65.4 nM (active); `O=[N+]([O-])c1cc(Nc2nccc(-c3ccc4c(c3)OCO4)n2)cc(C(F)(F)F)c1`: 104 nM (active).
Consider `Fc1cncc(CNc2ccnc(-c3ccc4c(c3)OCO4)n2)c1`, for which the Potency was 8230 nM (active).
On the same count and under the same terms, next, `Clc1ccc(CNc2nccc(-c3ccc4[nH]ncc4c3)n2)cc1Cl`: 26 nM (active).
Consider `COc1ccc(CNc2ccnc(-c3cccc(C#N)c3)n2)cc1`, for which the Potency was 9230 nM (active).
Same read-out and setting: next, `Cc1c(-c2ccnc(NCc3cccnc3)n2)sc(=O)n1C`: 46.3 nM (active); `c1nc(NCCC2CCCO2)c2cc(-c3ccc4c(c3)OCO4)ccc2n1` (stereo not given): 51.9 nM (active).
